Test [1] has as its target Lysosomal acid glucosylceramidase (Homo sapiens) (UniProt P04062). Description: Glucocerebrosidase-p2 (AID 348; in the data active means potency below about 10 µM; further: potency means the concentration at half of the fitted maximal effect). As to conditions: purified GBA, blue fluorogenic substrate, 40 min. The gist of the method: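 Compounds titrated from 0.6 nM upwards against 0.2 nM enzyme in pH 5.9 citric acid/KH2PO4, taurocholate, tween-20; blue fluorogenic substrate 80 uM, 40 min room temperature, stopped and read Ex 365/Em 440 for AC50.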

Test [2] can be described thus: AP1 Signaling Pathway (AID 357). Further: on the % scale 0 is the no-effect control and ±100 the full control effect. The note with it: ME-180 AP-1-bla reporter, EGF-induced, beta-lactamase ratio, 5 h; at 7.69 µM (top of the series) unless noted. The gist of the method: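 A ratiometric CCF4 readout (405 nm excitation; 460 and 530 nm emission) quantified AP-1-driven beta-lactamase in ME-180 cells after 5 h with compound and EC50 EGF; AC50 values were derived for activators and inhibitors.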

Test [3] addresses Cytochrome P450 1A2 (Homo sapiens) (UniProt P05177). Description: p450-cyp1a2 (AID 410; calls by dose curve; further: potency means the concentration at half of the fitted maximal effect). The note with it: recombinant CYP1A2, luciferin-ME demethylation, luminescence; series mostly up to 11.4 µM. The gist of the method: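 Luminescent readout of luciferin formed from Luciferin-ME by human CYP1A2; data normalized against complete inhibition by 57 uM furafylline. Enzyme 20nM, substrate 100uM at Km, 100mM KPO4 buffer, 60 min reaction at room temperature.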

The nature of test [4]: NFAT Signaling Pathway (AID 444).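 Further: carbachol stimulus at about its EC50 of 1 µM final; on the % scale 0 is the no-effect control and ±100 the full control effect.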 The note with it: Jurkat NFAT-bla M1, carbachol, beta-lactamase ratio, 5 h; at 7.69 µM (top of the series) unless noted. The gist of the method: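 Jurkat cells with NFAT-driven β-lactamase reporter and co-expressed M1 receptor, stimulated with carbachol (final 1 uM, ~EC50), compound titration, 5 h at 37 °C. CCF4 loaded 1 h at RT; 460/530 nm ratio gave %activity and AC50.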

Test [5] can be described thus: Stat Signaling Pathway (AID 446).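 Further: ME-180 cervical cancer cells given 40 pM IL-6 alongside compound; SIE-controlled beta-lactamase reporter measured as 460/530 nm FRET emission ratio; on the % scale 0 is the no-effect control and ±100 the full control effect.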 As to conditions: ME-180 SIE beta-lactamase reporter, IL-6 stimulated, 5 h; at 7.69 µM (top of the series) unless noted. The essentials:
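ME-180 SIE-bla cells; overnight plating; cpd + IL-6 40 pM, 5 h, 37 C; LiveBLAzer 2.5 h RT; 460/530 nm emission ratio. Normalized to 300 pM IL-6 and 125 nM JAK inhibitor controls.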

Test [6] concerns the target Glucocorticoid receptor (Homo sapiens) (UniProt P04150). Description: GR-GFP Redistribution (AID 450;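 active means compounds whose dose series gives a full or clear partial fitted curve of increased nuclear translocation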; further: potency means the concentration at half of the fitted maximal effect). The note with it: U2OS GR-GFP nuclear translocation, laser cytometry, 2 h.
Test [7] shares this target. Description: GR-EFC Redistribution (AID 451; calls by dose curve; further: potency means the concentration at half of the fitted maximal effect). The note with it: CHO-K1 GR-EFC translocation, beta-gal luminescence, 2 h. The gist of the method:
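CHO-K1 cells expressing nuclear EA and GR-ED fragments of b-gal; compounds titrated up to 46 uM final, 2 h at 37 C. GR nuclear translocation read as complemented b-gal luminescence after 1 h RT detection.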

Test [8] concerns the target Mitogen-activated protein kinase 10 (Mus musculus) (UniProt Q61831). Description: JNK3 AlphaScreen Assay (AID 530).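 Further: kinase came from lysate of stimulated human HepG2 cells; signal reports phosphorylation of biotinylated GST-cJun 1-79 at Ser73 with 10 µM ATP; on the % scale 0 is the no-effect control and ±100 the full control effect.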 As to conditions: JNK3 lysate, c-Jun phosphorylation; series mostly up to 11.4 µM. The essentials:
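Pre-activated (IL-1β/TNFα) JNK3 in HepG2 lysates phosphorylates biotin-GST-cJun(1-79), 10 uM ATP; anti-phospho-cJun(Ser73) AlphaScreen read at room temperature, pH 7.6 Tris buffer. Compounds pre-incubated 15 min as titrations.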
(In general: Bead proximity is the source of the signal in Alpha formats.)

In test [9] the target is Cytochrome P450 2C9 (Homo sapiens) (UniProt P11712). Description: qHTS Assay for Inhibitors and Substrates of Cytochrome P450 2C9 (AID 883; active means well fitted curve in the direction sought with a large enough effect; an effect the other way counts as inactive or inconclusive; further: potency means the concentration at half of the fitted maximal effect; nearly all actives have a fitted effect of over 60% in size). The note with it: recombinant CYP2C9, luciferin-H luminescence, 60 min; series mostly up to 11.4 µM. The essentials: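 10nM CYP2C9 + 100uM Luciferin-H (=KM), 25mM KPO4; cpd 10 min 37C; NADPH regen, 60 min 37C; stop/detect with P450 Glo-Buffer 20 min; luminescence. Norm. to 57uM sulphaphenazole as full inhibition.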

The target in test [10] is Cytochrome P450 3A4 (Homo sapiens) (UniProt P08684). Description: qHTS Assay for Inhibitors and Substrates of Cytochrome P450 3A4 (AID 884; active means well fitted curve in the direction sought with a large enough effect; an effect the other way counts as inactive or inconclusive; further: potency means the concentration at half of the fitted maximal effect; nearly all actives have a fitted effect of over 50% in size). The note with it: recombinant CYP3A4, Luciferin-PPXE luminescence; series mostly up to 57.1 µM. The essentials:
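20 nM human CYP3A4 with 25 uM Luciferin-PPXE (at KM) in 200 mM KPO4, preincubated 10 min with compound; NADPH regeneration started a 60 min RT reaction. Luciferin detected by luminescence, normalized to 57 uM ketoconazole as full inhibition.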
A general note: qHTS replaces the single test concentration by a dilution series.

For test [11] the target is unchanged. Description: qHTS Assay for Activators of Cytochrome P450 3A4 (AID 885; active means well fitted curve in the direction sought with a large enough effect; an effect the other way counts as inactive or inconclusive; further: nearly all actives have a fitted effect of over 65% in size). As to conditions: recombinant CYP3A4, Luciferin-PPXE luminescence, 60 min; series mostly up to 11.4 µM. The gist of the method:
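20nM CYP3A4 + 25uM Luciferin-PPXE (=KM), 200mM KPO4; cpd 10 min RT; NADPH regen, 60 min RT; stop w/ detection buffer, 20 min; luminescence. Normalized to 57 uM ketoconazole.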

The target of test [12] is Cytochrome P450 2C19 (Homo sapiens) (UniProt P33261). Description: qHTS Assay for Inhibitors and Substrates of Cytochrome P450 2C19 (AID 899; active means well fitted curve in the direction sought with a large enough effect; an effect the other way counts as inactive or inconclusive; further: potency means the concentration at half of the fitted maximal effect; nearly all actives have a fitted effect of over 60% in size). As to conditions: recombinant CYP2C19, luciferin-H EGE luminescence; series mostly up to 11.4 µM. The gist of the method:
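Luminescent read-out of luciferin formed from Luciferin-H EGE (10uM, equal to KM). Enzyme 5nM in 50mM KPO4; compound added, 10 min at 37C, then NADPH regenerating system for 60 min at 37C. Full inhibition defined by 57uM ketoconazole.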

Test [13] in a line: qHTS Assay for Identification of Small Molecule Agonists for Hypoxia Response Element Signaling Pathway (AID 914; active means well fitted activation curve with a large enough effect in the signal ratio, with a control signal flat, not every such curve was filed as active; the % refers to the signal ratio; further: % of control where 0% means no effect). The note with it: ME-180 (cervical carcinoma) HRE-bla reporter, beta-lactamase ratio, CoCl2, 17 h; activation: stronger effect = higher value. The gist of the method:
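HRE-bla ME-180 cells with beta-lactamase reporter under hypoxia response element, compounds with EC50 CoCl2 for 17 hours at 37 C. CCF4 substrate, 460nm/530nm emission ratio gave %Activity; AC50 from titration series.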

The target in test [14] is 3',5'-cyclic-AMP phosphodiesterase 4B (Homo sapiens) (UniProt Q07343). Description: qHTS Assay for Inhibitors of PDE-IV (AID 607; active means well fitted activation curve with a large enough effect in the main read-out, with a control signal flat, not every such curve was filed as active; further: % of control where 0% means no effect). As to conditions: HEK293 ACTOne CNG channel cells, membrane potential fluorescence; series mostly up to 22.9 µM. The gist of the method: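 ACTOne HEK293 cells carry a modified cAMP-gated CNG channel and express endogenous PDE4; plated 1000 cells/well, compounds up to 22.9 uM final. Membrane-potential dye fluorescence (ex 535/em 590) was read; parental cells received 10 uM forskolin + 100 uM RO 20-1724.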

Each structure is given as a SMILES string. A number with no mark means an inactive call. Results filed as inconclusive are left out. Active and inactive are the calls of the source. Unless noted, the call rests on the fitted dose curve; in most records, active means well fitted curve in either direction with a large enough effect (not every such curve was filed as active); inconclusive means small, poorly fitted or top-dose-only effect, or another doubt; inactive means flat fitted curve, though single readings scatter.

Cytochrome P450 3A4 (Homo sapiens), sequence (P08684 whole entry, looked up): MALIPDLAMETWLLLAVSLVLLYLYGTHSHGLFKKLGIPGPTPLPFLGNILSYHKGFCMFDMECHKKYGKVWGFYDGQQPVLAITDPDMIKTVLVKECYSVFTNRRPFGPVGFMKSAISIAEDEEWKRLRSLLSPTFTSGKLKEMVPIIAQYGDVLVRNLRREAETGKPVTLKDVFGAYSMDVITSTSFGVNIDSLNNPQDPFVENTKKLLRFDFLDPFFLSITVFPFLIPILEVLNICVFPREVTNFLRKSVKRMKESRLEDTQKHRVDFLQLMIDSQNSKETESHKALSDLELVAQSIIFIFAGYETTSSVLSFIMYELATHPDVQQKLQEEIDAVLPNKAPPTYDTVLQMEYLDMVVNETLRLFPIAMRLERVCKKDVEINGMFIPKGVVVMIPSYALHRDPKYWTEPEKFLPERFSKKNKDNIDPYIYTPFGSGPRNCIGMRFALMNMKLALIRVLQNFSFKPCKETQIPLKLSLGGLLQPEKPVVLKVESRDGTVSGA
Cytochrome P450 1A2 (Homo sapiens), sequence (P05177 whole entry, looked up): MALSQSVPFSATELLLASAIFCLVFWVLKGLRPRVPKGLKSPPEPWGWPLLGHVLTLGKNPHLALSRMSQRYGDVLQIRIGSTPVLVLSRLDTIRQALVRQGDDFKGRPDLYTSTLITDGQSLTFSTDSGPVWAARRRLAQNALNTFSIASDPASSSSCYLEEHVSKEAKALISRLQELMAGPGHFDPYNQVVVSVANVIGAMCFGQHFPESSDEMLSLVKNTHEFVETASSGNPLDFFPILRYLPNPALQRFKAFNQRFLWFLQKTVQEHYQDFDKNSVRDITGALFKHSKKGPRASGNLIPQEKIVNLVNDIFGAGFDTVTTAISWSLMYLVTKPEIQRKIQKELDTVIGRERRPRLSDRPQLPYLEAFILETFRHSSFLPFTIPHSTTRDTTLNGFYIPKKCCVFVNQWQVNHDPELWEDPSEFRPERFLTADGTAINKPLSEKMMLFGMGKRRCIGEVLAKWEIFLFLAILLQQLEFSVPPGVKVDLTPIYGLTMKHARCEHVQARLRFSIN
Lysosomal acid glucosylceramidase (Homo sapiens), sequence (P04062 whole entry, looked up): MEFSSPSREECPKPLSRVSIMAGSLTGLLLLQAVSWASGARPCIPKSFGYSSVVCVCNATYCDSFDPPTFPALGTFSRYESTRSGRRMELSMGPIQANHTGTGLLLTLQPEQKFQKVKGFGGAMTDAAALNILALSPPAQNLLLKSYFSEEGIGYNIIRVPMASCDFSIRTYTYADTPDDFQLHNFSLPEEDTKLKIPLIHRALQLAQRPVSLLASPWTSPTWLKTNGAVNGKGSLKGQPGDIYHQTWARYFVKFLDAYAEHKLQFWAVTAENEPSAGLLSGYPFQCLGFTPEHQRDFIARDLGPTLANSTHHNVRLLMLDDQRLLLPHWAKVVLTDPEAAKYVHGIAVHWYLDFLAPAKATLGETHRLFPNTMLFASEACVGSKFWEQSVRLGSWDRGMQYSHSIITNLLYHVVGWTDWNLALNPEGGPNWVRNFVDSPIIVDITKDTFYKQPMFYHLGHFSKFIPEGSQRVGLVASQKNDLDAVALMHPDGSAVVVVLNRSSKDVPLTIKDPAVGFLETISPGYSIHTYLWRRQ
Glucocorticoid receptor (Homo sapiens), sequence (P04150 whole entry, looked up): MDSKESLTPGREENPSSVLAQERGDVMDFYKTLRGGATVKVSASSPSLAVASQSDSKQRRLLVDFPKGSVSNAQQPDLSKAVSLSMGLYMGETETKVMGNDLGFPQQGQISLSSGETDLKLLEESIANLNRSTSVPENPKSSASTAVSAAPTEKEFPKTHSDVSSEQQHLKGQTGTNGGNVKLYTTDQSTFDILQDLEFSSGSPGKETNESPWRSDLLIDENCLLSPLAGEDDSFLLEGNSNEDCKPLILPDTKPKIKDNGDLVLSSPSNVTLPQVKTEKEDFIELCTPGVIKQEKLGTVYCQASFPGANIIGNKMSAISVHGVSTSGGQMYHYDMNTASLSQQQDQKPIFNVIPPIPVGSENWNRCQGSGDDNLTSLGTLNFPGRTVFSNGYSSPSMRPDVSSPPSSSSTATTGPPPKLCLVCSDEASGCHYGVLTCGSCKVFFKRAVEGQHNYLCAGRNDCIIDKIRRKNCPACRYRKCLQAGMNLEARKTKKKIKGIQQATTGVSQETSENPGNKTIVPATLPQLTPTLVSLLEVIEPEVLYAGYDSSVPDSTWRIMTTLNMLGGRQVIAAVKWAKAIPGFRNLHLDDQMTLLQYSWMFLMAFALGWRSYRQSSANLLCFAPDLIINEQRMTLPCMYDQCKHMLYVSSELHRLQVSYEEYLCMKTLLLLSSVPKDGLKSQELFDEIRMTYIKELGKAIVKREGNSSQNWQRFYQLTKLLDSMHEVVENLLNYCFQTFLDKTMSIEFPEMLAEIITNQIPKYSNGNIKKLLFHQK
3',5'-cyclic-AMP phosphodiesterase 4B (Homo sapiens), sequence (Q07343 whole entry, looked up): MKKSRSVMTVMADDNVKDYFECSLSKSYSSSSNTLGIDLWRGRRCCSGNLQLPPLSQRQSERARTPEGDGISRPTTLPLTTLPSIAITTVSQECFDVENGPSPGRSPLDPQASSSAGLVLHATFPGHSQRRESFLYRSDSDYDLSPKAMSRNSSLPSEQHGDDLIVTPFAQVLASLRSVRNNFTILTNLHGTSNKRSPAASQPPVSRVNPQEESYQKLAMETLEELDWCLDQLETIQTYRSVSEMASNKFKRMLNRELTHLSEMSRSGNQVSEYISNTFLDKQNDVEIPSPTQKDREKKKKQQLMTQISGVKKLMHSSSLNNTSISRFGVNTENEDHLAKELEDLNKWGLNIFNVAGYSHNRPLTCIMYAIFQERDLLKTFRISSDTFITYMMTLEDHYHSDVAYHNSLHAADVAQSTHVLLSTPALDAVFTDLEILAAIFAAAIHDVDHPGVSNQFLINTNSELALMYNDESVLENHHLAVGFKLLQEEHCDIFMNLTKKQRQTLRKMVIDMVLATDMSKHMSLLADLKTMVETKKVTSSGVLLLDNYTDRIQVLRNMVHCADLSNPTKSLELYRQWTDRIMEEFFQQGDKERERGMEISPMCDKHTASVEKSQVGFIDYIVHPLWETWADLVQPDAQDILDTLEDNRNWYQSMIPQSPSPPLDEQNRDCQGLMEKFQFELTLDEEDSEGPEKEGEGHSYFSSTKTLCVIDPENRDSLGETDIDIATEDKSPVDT
Cytochrome P450 2C19 (Homo sapiens), sequence (P33261 whole entry, looked up): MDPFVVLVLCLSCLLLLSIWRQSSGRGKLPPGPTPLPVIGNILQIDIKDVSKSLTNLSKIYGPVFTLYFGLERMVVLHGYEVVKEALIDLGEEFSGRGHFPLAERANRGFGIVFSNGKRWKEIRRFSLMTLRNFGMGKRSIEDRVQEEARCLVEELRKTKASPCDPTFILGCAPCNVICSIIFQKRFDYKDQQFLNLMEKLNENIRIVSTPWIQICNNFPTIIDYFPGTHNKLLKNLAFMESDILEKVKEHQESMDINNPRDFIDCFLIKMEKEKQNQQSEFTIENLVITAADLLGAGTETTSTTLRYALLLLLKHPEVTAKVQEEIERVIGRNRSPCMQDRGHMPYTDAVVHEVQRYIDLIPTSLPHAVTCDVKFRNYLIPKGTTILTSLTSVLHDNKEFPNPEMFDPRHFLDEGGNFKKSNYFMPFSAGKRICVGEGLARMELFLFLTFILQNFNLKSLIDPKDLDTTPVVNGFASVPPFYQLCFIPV
Cytochrome P450 2C9 (Homo sapiens), sequence (P11712 whole entry, looked up): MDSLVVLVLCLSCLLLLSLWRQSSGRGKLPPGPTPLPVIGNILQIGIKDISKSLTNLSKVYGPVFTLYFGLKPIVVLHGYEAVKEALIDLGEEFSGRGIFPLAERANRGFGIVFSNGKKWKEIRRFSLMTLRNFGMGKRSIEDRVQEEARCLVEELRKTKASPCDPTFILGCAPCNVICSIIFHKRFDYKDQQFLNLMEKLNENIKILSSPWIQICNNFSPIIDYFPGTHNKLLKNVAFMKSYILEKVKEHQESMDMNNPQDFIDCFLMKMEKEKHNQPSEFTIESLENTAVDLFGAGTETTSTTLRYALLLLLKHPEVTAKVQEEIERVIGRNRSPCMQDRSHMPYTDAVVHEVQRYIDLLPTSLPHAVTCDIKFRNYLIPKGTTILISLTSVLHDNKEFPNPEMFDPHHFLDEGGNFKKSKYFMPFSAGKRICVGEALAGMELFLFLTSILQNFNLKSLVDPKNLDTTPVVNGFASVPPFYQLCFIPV

On to `COc1ccccc1CCn1c(=O)c(-c2ccccc2)nc2cncnc21`, for which the Potency was more than 11.4 µM in test [1]; 1 µM (active) in test [3]; more than 9.22 µM in [6]; more than 46 µM in [7]; 5.01 µM (active) in [9]; 3.98 µM (active) in test [10]. Also, in test [12], the Potency is 0.631 µM (active). In addition, the activity change, negative = inhibition in [2] was -5.11%; in test [4], -9.96%. Further, the activity, negative = inhibition in test [5] is -0.776%. The Potency result in [8] and in [11] was “inactive” throughout.

In the case of `CC(C)CCC[C@@H](C)[C@@H]1CC[C@@H]2[C@H]3CC[C@H]4C[C@@H](N)CC[C@@]4(C)[C@@H]3CC[C@]21C`, the Potency in [1] is more than 11.4 µM; in test [6] it was more than 46 µM; in test [7], more than 9.22 µM. The activity change, negative = inhibition in test [2] is 13.1%; in test [4], 26.8%. Besides, the Potency result in test [3] and in test [8] was “inactive” in each case. The activity, negative = inhibition in test [5] is 11.5%. Also, in test [13], the activation was 7.37%.

For the compound `CN(CCO)Cc1ncccc1O`, the Potency in test [1] is more than 11.4 µM; in test [6], more than 46 µM; in test [7], more than 9.22 µM. In addition, the activity change, negative = inhibition was -2.61% in test [2], -10% [at 2.29 µM] in test [3] and 14.9% in test [4]. Also, in test [5], the activity, negative = inhibition was 12.9%. In test [14], the Potency result was “inactive”.

Consider `Cc1nc2cnc(N3CCOCC3)nc2n(Cc2cccs2)c1=O`, for which the Potency in [1] was more than 11.4 µM; in test [3], 2 µM (active); in test [6], more than 9.22 µM; in [7] it was more than 46 µM. Besides, the activity change, negative = inhibition in test [2] was -18.4%; in [4], -3.19%. For the same compound, the activity, negative = inhibition in test [5] was -5.33%. For the same compound, the Potency entry in test [8] and in [11] was “inactive” throughout.

Source of the values: PubChem BioAssay (NCATS).
